# Source: PubChem BioAssay AID1159580 (chemical genetic matrix, 2015)
# Where “and” joins values, the source holds several entries; their conditions need not be identical. Equal values may be shown once. Screen size: about 5,500 compounds; about 2,000 (36%) were called active. Not shown: some 18% with an inconclusive outcome. The list shows a part of the results. Values without a mark were called inactive. Rule as the data show it: active = normalized growth mostly below about 0.91 (no sharp cut-off); inconclusive = no clear call, values can overlap the other calls; inactive = mostly above about 0.92.
# Test: chemical genetic growth profiling, strain panel (AID 1159580);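 also: tested at 20 µM; growth read once vehicle control cultures reached saturation at 30 °C; 1 = growth at the plate median or of vehicle wells; lower values mean less growth of the strain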
# Conditions: S. cerevisiae deletion strains, growth OD
compound,measurement,setting,value
O=C(Nc1ccc([N+](=O)[O-])cc1Cl)c1cc(Cl)ccc1O,normalized growth,"locus YAL021C, strain ccr4, hits give low values",0.798 (active)
same,normalized growth,"locus YAL026C, strain drs2, hits give low values",0.931
same,normalized growth,"locus YAL030W, strain snc1, hits give low values",0.937
same,normalized growth,"locus YAL040C, strain CLN3, hits give low values",0.969
same,normalized growth,"locus YBL061C, strain skt5, hits give low values",0.818 (active)
same,normalized growth,"locus YBR009C, strain hhf1, hits give low values",0.896 (active)
same,normalized growth,"locus YBR021W, strain FUR4, hits give low values",0.898
same,normalized growth,"locus YBR023C, strain chs3, hits give low values",0.757 (active)
same,normalized growth,"locus YBR171W, strain sec66, hits give low values",1.01
same,normalized growth,"locus YBR229C, strain ROT2, hits give low values",0.991
same,normalized growth,"locus YBR231C, strain swc5, hits give low values",0.69 (active)
same,normalized growth,"locus YBR279W, strain paf1, hits give low values",0.748 (active)
same,normalized growth,"locus YCL011C, strain gbp2, hits give low values",0.944
same,normalized growth,"locus YCL016C, strain dcc1, hits give low values",0.458 (active)
same,normalized growth,"locus YCL029C, strain bik1, hits give low values",1.15 [resistant] (active)
same,normalized growth,"locus YCL061C, strain MRC1 (second series), hits give low values",0.999
same,normalized growth,"locus YCL069W, strain vba3, hits give low values",0.959
same,normalized growth,"locus YCR088W, strain abp1, hits give low values",0.97
same,normalized growth,"locus YDL005C, strain med2, hits give low values",1.09 [resistant] (active)
same,normalized growth,"locus YDL035C, strain GPR1, hits give low values",0.856 (active)
same,normalized growth,"locus YDL040C, strain nat1, hits give low values",0.681 (active)
same,normalized growth,"locus YDL074C, strain BRE1, hits give low values",0.895
same,normalized growth,"locus YDL101C, strain DUN1, hits give low values",0.983
same,normalized growth,"locus YDL185W, strain tfp1, hits give low values",1.01
same,normalized growth,"locus YDL192W, strain arf1, hits give low values",1.01
same,normalized growth,"locus YDR001C, strain nth1, hits give low values",0.989
same,normalized growth,"locus YDR069C, strain doa4, hits give low values",1.03
same,normalized growth,"locus YDR101C, strain arx1, hits give low values",1.22 [resistant] (active)
same,normalized growth,"locus YDR137W, strain rgp1, hits give low values",0.18 (active)
same,normalized growth,"locus YDR150W, strain NUM1, hits give low values",0.878 (active)
same,normalized growth,"locus YDR159W, strain sac3, hits give low values",0.785 (active)
same,normalized growth,"locus YDR162C, strain NBP2, hits give low values",0.832 (active)
same,normalized growth,"locus YDR195W, strain ref2",1.24 [resistant] (active)
same,normalized growth,"locus YDR297W, strain sur2, hits give low values",0.938
same,normalized growth,"locus YDR318W, strain mcm21, hits give low values",1.03
same,normalized growth,"locus YDR334W, strain swr1, hits give low values",0.981
same,normalized growth,"locus YDR335W, strain msn5, hits give low values",0.997
same,normalized growth,"locus YDR363W, strain ESC2, hits give low values",0.95
same,normalized growth,"locus YDR388W, hits give low values",0.989
same,normalized growth,"locus YDR392W, strain spt3, hits give low values",0.828
same,normalized growth,"locus YDR502C, strain sam2, hits give low values",1.02
same,normalized growth,"locus YEL003W, strain gim4, hits give low values",1.07
same,normalized growth,"locus YEL037C, strain rad23, hits give low values",1.01
same,normalized growth,"locus YEL061C, strain CIN8 (second series), hits give low values",1
same,normalized growth,"locus YEL061C, strain CIN8, hits give low values",0.965
same,normalized growth,"locus YER002W, strain NOP16, hits give low values",0.884 (active)
same,normalized growth,"locus YER015W, strain faa2, hits give low values",0.901 (active)
same,normalized growth,"locus YER016W, strain bim1, hits give low values",0.772 (active)
same,normalized growth,"locus YER110C, hits give low values",0.934
same,normalized growth,"locus YER111C, strain swi4, hits give low values",1.16 [resistant] (active)
same,normalized growth,"locus YER155C, strain BEM2 (second series), hits give low values",0.985
same,normalized growth,"locus YER155C, strain BEM2, hits give low values",0.99
same,normalized growth,"locus YER167W, strain BCK2, hits give low values",0.929
same,normalized growth,"locus YFR010W, strain ubp6, hits give low values",0.959
same,normalized growth,"locus YGL078C, strain dbp3, hits give low values",1.01
same,normalized growth,"locus YGL086W, strain mad1, hits give low values",0.954
same,normalized growth,"locus YGL167C, strain pmr1, hits give low values",0.606 (active)
same,normalized growth,"locus YGL173C, strain kem1, hits give low values",0.994
same,normalized growth,"locus YGL227W, strain vid30, hits give low values",0.997
same,normalized growth,"locus YGL240W, strain doc1, hits give low values",0.6 (active)
same,normalized growth,"locus YGL248W, strain PDE1, hits give low values",0.932
same,normalized growth,"locus YGL253W, strain hxk2, hits give low values",0.933
same,normalized growth,"locus YGR078C, strain PAC10, hits give low values",0.948
same,normalized growth,"locus YGR135W, strain pre9, hits give low values",1.03
same,normalized growth,"locus YGR252W, strain gcn5, hits give low values",1.01
same,normalized growth,"locus YHR013C, strain ard1, hits give low values",0.627 (active)
same,normalized growth,"locus YHR027C, strain rpn1, hits give low values",0.944
same,normalized growth,"locus YHR030C, strain SLT2, hits give low values",0.922 and 0.995
same,normalized growth,"locus YHR079C, strain IRE1 (second series), hits give low values",1.14 [resistant] (active)
same,normalized growth,"locus YHR079C, strain IRE1, hits give low values",0.981
same,normalized growth,"locus YHR094C, strain hxt1, hits give low values",1.05
same,normalized growth,"locus YHR129C, strain ARP1, hits give low values",0.944
same,normalized growth,"locus YHR142W, strain chs7, hits give low values",0.967
same,normalized growth,"locus YHR200W, strain rpn10, hits give low values",1
same,normalized growth,"locus YIL066C, strain RNR3, hits give low values",0.9
same,normalized growth,"locus YIL073C, strain SPO22, hits give low values",1.59 [resistant] (active)
same,normalized growth,"locus YIL125W, strain kgd1, hits give low values",1
same,normalized growth,"locus YIR030C, strain dcg1, hits give low values",1.14 [resistant] (active)
same,normalized growth,"locus YJL092W, strain hpr5, hits give low values",0.965
same,normalized growth,"locus YJL095W, strain BCK1 (second series), hits give low values",0.91 (active)
same,normalized growth,"locus YJL095W, strain BCK1, hits give low values",0.91 and 1
same,normalized growth,"locus YJL115W, strain asf1, hits give low values",1.05
same,normalized growth,"locus YJL129C, strain trk1, hits give low values",1.13
same,normalized growth,"locus YJL134W, strain LCB3, hits give low values",0.978
same,normalized growth,"locus YJL154C, strain vps35, hits give low values",0.979
same,normalized growth,"locus YJL164C, strain tpk1, hits give low values",0.952
same,normalized growth,"locus YJL166W, strain qcr8, hits give low values",0.758 (active)
same,normalized growth,"locus YJL168C, strain set2, hits give low values",0.996
same,normalized growth,"locus YJL187C, strain SWE1 (second series), hits give low values",0.903
same,normalized growth,"locus YJR043C, strain POL32, hits give low values",0.929
same,normalized growth,"locus YJR066W, strain TOR1, hits give low values",0.904
